This note sets out measurements from PubChem BioAssay (NCATS).

For assay [1], the system named is Zika virus NS2B-NS3 protease (linked construct). Kind of assay: Primary screen NINDS Rhodamine qHTS for Zika virus inhibitors (AID 1347160). Also: nearly all actives have a fitted effect of over 55% in size. Also: potency is read from the fitted curve at half-maximal effect. In short, it runs like this: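 Purified linked NS2B-NS3 protease (NS2B hydrophilic domain joined to NS3 protease by flexible linker), 25 nM in 10 mM Tris-HCl pH 8.0, 0.01% Tween 20. Compounds titrated, 15 min preincubation at room temperature; 1.5 microM Rhodamine110 substrate, FITC fluorescence change over 15 min.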
(In general: In qHTS, concentration-response curves come from the screen itself.)

The nature of assay [2]: OV-KATE Cancer Cell Toxicity qHTS against the NCATS CANVASS Library (AID 1347345). The gist of the method: (§1)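 Following a 4 h pre-incubation of 1000 seeded cells, compounds were pinned in an 11-pnt dilution series and left for 72 h; viability then came from CellTiter-Glo.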
The nature of assay [3]: HPAF-II Cancer Cell Toxicity qHTS against the NCATS CANVASS Library (AID 1347346). Also: series mostly up to about 38 µM; nearly all actives have a fitted effect of over 55% in size. In short, it runs like this: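 Cytotoxicity in HPAF-II pancreatic cancer cells: 72 h treatment across 11 concentrations, ATP-based CellTiter-Glo luminescence endpoint.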
Assay [4] is described as follows: UWB1.289 Cancer Cell Toxicity qHTS against the NCATS CANVASS Library (AID 1347347). Also: series mostly up to about 38 µM; nearly all actives have a fitted effect of over 60% in size. The gist of the method:
as §1

Assay [5] is described as follows: Panc-1005 Cancer Cell Toxicity qHTS against the NCATS CANVASS Library (AID 1347349). Also: series mostly up to about 38 µM; nearly all actives have a fitted effect of over 60% in size. The gist of the method: as §1
A short description of assay [6]: HPAF-II 24hr Apoptosis Induction qHTS against the NCATS CANVASS Library (AID 1347356). In short, it runs like this: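 Apoptosis induction in HPAF-II pancreatic cancer cells is measured as caspase-3/7 luminescence after a 24-hour exposure to compounds.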
Assay [7] is described as follows: HPAF-II 12hr Apoptosis Induction qHTS against the NCATS CANVASS Library (AID 1347358). In short, it runs like this: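 Apoptosis in HPAF-II pancreatic cancer cells is scored as caspase 3/7 luminescence following a 12-hour exposure to an 11-point compound series.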
A short description of assay [8]: HEK293 24hr Apoptosis Induction qHTS against the NCATS CANVASS Library (AID 1347359). The gist of the method:
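Caspase-3/7 activation measured as luminescence from the DEVD-based Caspase-Glo reagent, 15 min at room temperature, following 24-hour compound treatment of HEK293 cells.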

Assay [9] can be described thus: HPAF-II 18hr Apoptosis Induction qHTS against the NCATS CANVASS Library (AID 1347360). The gist of the method: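 Caspase-3/7 activation was measured with luminescent Caspase-Glo 3/7 reagent (15 min, RT) in HPAF-II cancer cells (500 cells/well). Before detection, cells had been treated for 18 h at 37 C with compounds (11 points).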
Assay [10] is described as follows: HEK293 12hr Apoptosis Induction qHTS against the NCATS CANVASS Library (AID 1347361). In short, it runs like this: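 HEK293 cells (500/well, DMEM + 10% FBS) were exposed to natural products across an 11-point series for 12 hours at 37 degrees C. Caspase-3/7 activity was then measured with DEVD luciferase luminescence after 15 min at room temperature.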
Assay [11] concerns NAD(P)H diaphorase (Clostridium kluyveri). Description: Diaphorse counterscreen qHTS: Assay Interference Panel against the NCATS CANVASS Library (AID 1347362). The gist of the method:
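Counterscreen for coupling-enzyme interference: resorufin fluorescence from resazurin/NADH turnover, read after 5 min at room temperature. Compounds were tested over an 11-point series after 15 min dark preincubation with diaphorase in PBS-Tween.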

The target in assay [12] is Luciferin 4-monooxygenase (Photinus pyralis) (UniProt P08659). Description: Firefly luciferase counterscreen qHTS: Assay Interference Panel against the NCATS CANVASS Library (AID 1347363). Also: series mostly up to about 57 µM. In short, it runs like this: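 Luminescence inhibition readout: compounds (11-point qHTS) sat 15 min at room temperature with substrate mix (0.013 mM luciferin and ATP), then firefly luciferase was added and signal read 5 min later.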
A general note: The purpose of a counterscreen is to sort out artefacts and off-target activity.

The nature of assay [13]: qHTS for ATAD5 Agonist screened against the NCATS CANVASS Library (AID 1347367).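 Also: luciferase reporter driven by ATAD5 which rises upon DNA damage.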 In short, it runs like this: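 Genotoxicity via ATAD5-luciferase luminescence after 16 h compound exposure (11-point series) at 37C in HEK293T-ATAD5 cells. CellTiter-Fluor viability read precedes the luminescence read; MMS serves as positive control.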
A short description of assay [14]: qHTS for ATAD5 Antagonist screened against the NCATS CANVASS Library (AID 1347370).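 Also: HEK293T cells carrying an ATAD5 luciferase reporter co-treated with 10 µM 5-fluorouridine; series mostly up to about 46 µM; nearly all actives have a fitted effect of over 65% in size.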 The gist of the method:
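HEK293T cells with a stably integrated ATAD5-controlled luciferase reporter were exposed to compounds (11-pt) alongside 10 uM 5-fluorouridine as ATAD5 stabilizer for 16hr at 37C. Viability was read by CellTiter-Fluor fluorescence, then ATAD5 by luminescence.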

Assay [15] can be described thus: J3T Cancer Cell Toxicity qHTS against the NCATS CANVASS Library (AID 1347371). The gist of the method: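 Viability of the J3T glioma line from dog is scored by ATP luminescence after a 72 hr incubation with natural products.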
Assay [16] addresses Nuclear receptor subfamily 1 group I member 3 (Homo sapiens) (UniProt Q14994). Description: qHTS for Constitutive Androstane Receptor (CAR) Agonist screened against the NCATS CANVASS Library (AID 1347373).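 Also: every well also contained 1.5 µM PK11195 alongside the test compound.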 The gist of the method: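 CAR agonism is scored as CYP2B6-promoter luciferase induction in a double-stable transfected HepG2 line, where 1.5uM PK11195 is included in each well. Compounds were tested over a 24hr exposure.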

Assay [17] can be described thus: qHTS for Hypoxia signaling pathway (HIF-1) agonists against the NCATS CANVASS Library (AID 1347375). In short, it runs like this: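 Inducers of HIF-1 signaling were detected in ME-180 cells bearing an HRE-driven beta-lactamase reporter after 17 h compound exposure. Activity came from CCF4-AM FRET emission ratio (460/530 nm) in qHTS format.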
A short description of assay [18]: 10-beta competent E. coli microbial cell viability qHTS against the NCATS CANVASS Library (AID 1347376). Also: series mostly up to about 46 µM. In short, it runs like this: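 Cytotoxicity toward competent E. coli is scored from cellular ATP content via BacTiter-Glo luminescence following overnight compound exposure at 37C, 5% CO2.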
The nature of assay [19]: qHTS for Inflammasome Signaling Inhibitors: IL-1-beta AlphaLISA screen against the NCATS CANVASS Library (AID 1347379).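 Also: human THP-1 cells primed with LPS then triggered with ATP.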 In short, it runs like this: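 Human THP-1 cells were pretreated 1 hr at 37 °C with compounds (up to 57.5 uM final), then stimulated with LPS (250 ng/mL final) and ATP (1.25 mM final). Secreted IL-1B was read by AlphaLISA after 16 hr.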
The nature of assay [20]: Inflammasome Signaling qHTS Counterscreen: IL-1-beta AlphaLISA counterscreen against the NCATS CANVASS Library (AID 1347381).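 Also: cell-free check with purified IL-1β in medium and no THP-1 cells; series mostly up to about 57 µM.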 The gist of the method: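 To flag interference with the AlphaLISA read-out, a known amount of purified IL-1-beta (4 pg) replaced cell supernatant. Detection used anti-IL-1-beta acceptor beads, biotinylated antibody and streptavidin donor beads at room temperature.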

Records with an inconclusive call do not appear. Activity calls are given as the source filed them. Calls follow the shape of the dose curve; as a rule, active = well fitted curve in the direction sought with a large enough effect; inconclusive = small, poorly fitted or top-dose-only effect, or another doubt; inactive = no such curve, though single readings can be large; an effect the other way counts as inactive or inconclusive.

Luciferin 4-monooxygenase (Photinus pyralis), sequence (P08659 whole entry, looked up): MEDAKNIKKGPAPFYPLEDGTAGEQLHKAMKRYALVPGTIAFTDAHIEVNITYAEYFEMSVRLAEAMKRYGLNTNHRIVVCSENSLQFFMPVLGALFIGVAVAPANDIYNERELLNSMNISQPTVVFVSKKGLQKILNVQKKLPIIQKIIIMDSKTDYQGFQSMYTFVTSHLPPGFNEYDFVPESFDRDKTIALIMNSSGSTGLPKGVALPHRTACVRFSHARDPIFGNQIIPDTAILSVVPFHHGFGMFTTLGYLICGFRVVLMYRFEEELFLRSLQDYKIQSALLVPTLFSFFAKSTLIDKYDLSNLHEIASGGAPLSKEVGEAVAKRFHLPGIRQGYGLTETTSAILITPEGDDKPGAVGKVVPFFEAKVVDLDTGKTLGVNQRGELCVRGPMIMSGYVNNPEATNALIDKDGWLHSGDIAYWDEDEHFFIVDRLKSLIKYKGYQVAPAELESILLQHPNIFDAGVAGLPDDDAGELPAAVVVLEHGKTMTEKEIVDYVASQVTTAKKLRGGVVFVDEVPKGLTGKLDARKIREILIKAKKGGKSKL
Nuclear receptor subfamily 1 group I member 3 (Homo sapiens), sequence (Q14994 whole entry, looked up): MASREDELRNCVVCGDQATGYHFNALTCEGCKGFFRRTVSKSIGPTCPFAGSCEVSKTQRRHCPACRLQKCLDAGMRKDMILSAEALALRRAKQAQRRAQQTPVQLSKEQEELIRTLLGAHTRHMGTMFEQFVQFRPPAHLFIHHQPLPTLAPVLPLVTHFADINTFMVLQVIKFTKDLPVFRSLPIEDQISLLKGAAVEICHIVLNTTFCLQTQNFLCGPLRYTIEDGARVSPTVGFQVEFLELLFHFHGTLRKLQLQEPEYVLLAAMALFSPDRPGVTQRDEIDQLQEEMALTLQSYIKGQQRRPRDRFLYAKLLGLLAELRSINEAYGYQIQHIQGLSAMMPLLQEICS

For `C=C1[C@H]2CC[C@@]3(C=CC(=O)[C@@](C)(CCC(=O)Nc4c(O)ccc(C(=O)O)c4O)C3C2)[C@H]1O` (stereo partly drawn), the Potency in assay [1] is 44 µM (active). Moreover, the Potency result in assay [2], in assay [3], in assay [4], in [5], in assay [7] and in [8] was “inactive” throughout. Also, the Potency entry in assay [9], in assay [10], in [11], in assay [12], in [13] and in [14] was “inactive” each time. For the same compound, the Potency entry in assay [15], in [17] and in [19] was “inactive” each time. The outcome in assay [6], in assay [16], in [18] and in [20] was inactive.

In the case of `C=C[C@@]1(C)CC[C@@H]([C@H](C)C(=O)/C=C/C(C)C)O1`, the Potency result in assay [1], in assay [2], in assay [3], in assay [4], in [5] and in assay [7] was “inactive” throughout. Moreover, the Potency result in assay [8], in assay [9], in [10], in [11], in assay [12] and in assay [13] was “inactive” throughout. Besides, the Potency result in assay [14], in [15], in assay [17] and in assay [19] was “inactive” throughout. In addition, the call in assay [6], in assay [16], in assay [18] and in assay [20] was inactive.

`Cc1cc(O)cc2oc(C[C@H](C)O)cc(=O)c12`: in [1], the Potency is 44 µM (active). The Potency entry in [2], in [3], in assay [4], in assay [5], in assay [7] and in assay [8] was “inactive” throughout. In addition, the Potency entry in assay [9], in assay [10], in assay [11], in [12], in [13] and in assay [14] was “inactive” throughout. Moreover, the Potency entry in assay [15], in assay [17] and in [19] was “inactive” throughout. Further, the result in [6], in assay [16], in [18] and in assay [20] was inactive.

For the compound `C=C1C[C@@]23C=CC(=O)[C@@](C)(CCCC(C)C(=O)O)[C@@H]2C[C@@H]1CC3` (stereo partly drawn), in assay [1], the Potency is 44 µM (active). Also, the Potency result in assay [2], in assay [3], in [4], in [5], in [7] and in assay [8] was “inactive” each time. Also, the Potency result in assay [9], in [10], in [11], in [12], in [13] and in [14] was “inactive” each time. Moreover, the Potency entry in [15], in [17] and in assay [19] was “inactive” in each case. The result in [6], in assay [16], in assay [18] and in assay [20] was inactive.

As for `O=c1cc(-c2ccc(O)cc2)oc2c([C@@H]3OC(CO)[C@H](O)[C@@H](O)[C@H]3O)c(O)cc(O)c12` (stereo partly drawn), in assay [1], the Potency is 17.5 µM (active). Moreover, the Potency entry in [2], in assay [3], in assay [4], in [5], in [7] and in assay [8] was “inactive” in each case. For the same compound, the Potency entry in assay [9], in assay [10], in assay [11], in assay [12], in [13] and in [14] was “inactive” in each case. Moreover, the Potency entry in [15], in assay [17] and in assay [19] was “inactive” throughout. Moreover, the call in assay [6], in assay [16], in assay [18] and in assay [20] was inactive.

Turning to `C=C1/C=C\C(CCC)=C\c2csc(n2)C(C)NC(=O)C[C@@]2(CC(=O)O)CCC(=C)[C@H](C1)S2` (stereo partly drawn), the Potency in [1] was 2.77 µM (active). Also, the Potency entry in assay [2], in [3], in assay [4], in assay [5], in assay [7] and in assay [8] was “inactive” in each case. Further, the Potency entry in assay [9], in assay [10], in assay [11], in assay [12], in assay [13] and in assay [14] was “inactive” throughout. The Potency result in assay [15], in assay [17] and in assay [19] was “inactive” each time. The compound was called inactive in assay [6], in [16], in assay [18] and in assay [20].

For the compound `Oc1ccc(C2c3c(O)cc(O)cc3[C@@H]3C(c4ccc(O)cc4)c4c(O)cc(O)cc4[C@H]23)cc1` (stereo partly drawn), the Potency in [1] is 34.9 µM (active). In addition, the Potency entry in assay [2], in assay [3], in [4], in assay [7], in assay [8] and in [9] was “inactive” throughout. In addition, the Potency result in [10], in [11], in [12], in assay [13], in [14] and in [15] was “inactive” each time. Further, the Potency result in [17] and in [19] was “inactive” throughout. In addition, the compound was classed as inactive in [6], in assay [16], in assay [18] and in [20].

With `CS/C=C/C(N)=O`, the Potency entry in assay [1], in [2], in [3], in [4], in assay [5] and in assay [7] was “inactive” in each case. Further, the Potency result in assay [8], in assay [9], in assay [10], in assay [11], in assay [12] and in assay [13] was “inactive” in each case. The Potency result in assay [14], in assay [15], in [17] and in assay [19] was “inactive” each time. Also, the call in assay [6], in assay [16], in assay [18] and in assay [20] was inactive.

As for `COc1cc(O)c2c3c(c(O)cc(C)c13)C(=O)OC2`, the Potency in assay [1] was 22 µM (active). Also, the Potency entry in assay [2], in assay [3], in [4], in assay [5], in [7] and in assay [8] was “inactive” each time. Besides, the Potency entry in assay [9], in [10], in assay [12], in assay [13], in [14] and in assay [15] was “inactive” throughout. For the same compound, the Potency result in assay [17] and in assay [19] was “inactive” in each case. Moreover, the compound was classed as inactive in assay [6], in assay [16], in assay [18] and in assay [20].
